According to the supplement of paper PMC12632987:
Whole data set: some 4,500 sequences, median “median log2 fold change of GCK-ALFA target abundance (FLAG IP / Myc IP barcode read proportion)” near 0.078, cut for the lowest 2% near -0.6. The full list was thinned out, with the lowest values kept by preference.

B1: GBRAP_84_6999 (protein)
chain: STDEEIIELAKEIFDRVKGEAAVKILALVLLKVTGETATRILNYALERDPQVAYDALSLAYEVVSEDKEEELEEEARRLMAEESPEVRAKFERLLELMKA
B2: GBRAP_128_3320 (protein)
chain: MDEELLAEFKELAEAAKKADLPTLAKLTAEMVALIGQADAETREEMAEIFRKALEELDAEKLDVVADTLRAEMPKLDPEAARVVADLAVDALNLAEEKEE
B3: GBRAP_11_2689 (protein)
chain: KKEKLEEGAKLAEKGAELVERLLREGVDNEELLAELEKTLEELLKLAKKHASPASQKLTEDIKETWKRLLADPENAEEYARELLAGLRVLAGQYLLEIEE
B4: GBRAP_137_3670 (protein)
chain: MIRVEVELENGLAFARITVEGSPEELERAAEIAEDIAGEIPDLAVSVKLTEEGRLEIDVFGTPESVEAFLRRLAERLDRTVEVTTRDEETGEVRRRVIRP
B5: GBRAP_184_5066 (protein)
chain: SVAEETLEVRDLAEARAKLAALRAAVADHRGDLVVHLVLPEFDREIVALVLEGLAEIRAAGYARRVTVGLDADLTEEEADFAIELADAAGVNLTLALPEE
B6: GBRAP_95_7084 (protein)
chain: EEELEEAEALMATAVDLYDAGLEEQAARAIRDALDELEELGYKVADKELLERLLRHFVALALRHFDAEEVERALALAEASGAPAEIIAALRAALAALRAA
B7: GBRAP_79_6747 (protein)
chain: GVEEARRALVEALRVVLPDLTEEEAAEAVASDEALRAALLRAGISEEMAAELLEAIDAIPELAAERFRRTVERMEGLEPEDRRDVLEATIAAVIYEAEQR
B8: GBRAP_160_4279 (protein)
chain: SEKLLELAEELEEDREEILSLVDEISAEEVRTLAVTDLGSILLEAIDLELLSDEEEDELAKIIDDLDAELAAAADASPAERRAIITRHYDKAIELLRKAA
B9: GBRAP_52_6358 (protein)
chain: ALEEALALLREALAAVAAGDEEEARAILEELVATYSEETILAAFERLAEEVADKDVATAEALLETALLLADVMDEAGRDPAVADDIEAIAARTYMAVKAK
B10: GBRAP_48_5840 (protein)
chain: EEEKREKAIEEILKIIKETAELLEEAKEEGLSEAAFEAILIDAAEEIKEVLEKYLGLGEEFEKLPLEEQLAIVEELVKTYKEEGEEATRKKIKEFIEKLE
B11: GBRAP_186_5371 (protein)
chain: EEEAEKEIEEFIDEAAKKGYVISGVLEVKEFTEEAKKKIFDELEALAEFSAEFGYKGALIIKSTVSEEEFEELKKFVEEKRDELSKETGAEVEVKIVHVK
B12: GBRAP_78_6619 (protein)
chain: ETKEKIIELLDRARDRMREIARREPEVRDLANEAAVLVGTAILMVDTGEESKEEIIEELEEALKVAKELLERLEGRDEESVKLAKEAIEDLKKAIELVKK
B13: GBRAP_160_4698 (protein)
chain: TATAEKLKAFVKEEFEKAKEEIEGESREQRAVILAGTGGEILMELVEDPNATDELEDEVLAIFDDAVATLLANPNLTLEETKALIDEVEAKVLAAIDKHL
B14: GBRAP_166_4925 (protein)
chain: MIEEKVEEARKRLEEVIREGRADPSLTDGQITAAMAYEVAEMLKDIEDEEEKLAVVEEGLRLAKEEGLDPRRLATLTASLYGFSDEERERIDEITEKILA
B15: GBRAP_53_6398 (protein)
chain: AAAAIAAGLAELEALIAEVEADPTLDAADVAARAGALLKALAAAGAPEAELTALARRLAAAVAARGLGVEVSTALAATAAAAGREAVAAVFTEAAVEDLE
B16: GBRAP_128_3157 (protein)
chain: STEEVREETRRLLEEIRESDEEEAREIARELFALILTLSDEEAEAAVEVILELLPELSKEKLEILADVAREMRPEADPFKAELLAEVEVEALNEALELEE
B17: GBRAP_45_5811 (protein)
chain: SEELKETREKLEELLKKAKELAEKLKEEDPEKFTPLLELLEEAEKLLKEEPESLEAWERIEELLEEALKLALDSKKASAELLETLLEAANLALEAKELLE
B18: GBRAP_52_5842 (protein)
chain: MEEEARRLAEELVALAEAGREEELDALIEEIVETLSEEEVMLVLEELARLAAEADPETAEVIFDVADRLADAALAAGFDEMEMSLGLALVGAAVYKALQR
B19: GBRAP_184_5031 (protein)
chain: SVIERTIKADNLEELEAKLEKLKEEVKGSKADLIVTLDIKNPTEEMIKTALKRLGEMKKNGDVSSVTVGFARLLSEELIDVALKTADEEGVKVVLPISEE

These binders were tested against GABARAP, O95166 (assay: median log2 fold change of GCK-ALFA target abundance (FLAG IP / Myc IP barcode read proportion) (log2 ratio); each designed protein is fused to an ALFA-tag nanobody in HEK293 cells to bring the named protein to FLAG-tagged glucokinase (GCK); Myc marks an untargeted standard; higher = target protein stabilised (more abundant)). Conditions: target protein: 3xFLAG-MCP-GCK-ALFA reporter; HEK293 landing pad (RPLP).
Sequence of GABARAP, O95166 (O95166 whole entry, the tested form may be a part): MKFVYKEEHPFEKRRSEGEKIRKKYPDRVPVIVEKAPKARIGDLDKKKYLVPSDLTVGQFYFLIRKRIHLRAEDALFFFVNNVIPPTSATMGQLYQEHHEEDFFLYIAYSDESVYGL
Summary of the method: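 The readout is target abundance, the per-binder median log2 ratio of FLAG to Myc barcode read proportions. It came from HEK293 landing-pad cells carrying a recombined ALFA-nanobody-fused binder library, induced with 2 μg mL^−1 doxycycline and transfected with a plasmid for a FLAG-tagged target and a Myc-tagged standard. After 48 h, lysates were immunoprecipitated with anti-FLAG and anti-Myc, and circular RNA barcodes were reverse transcribed, amplified and sequenced. Each barcode needed a proportion of at least 10^−7 in both replicates and each binder at least 3 barcodes per replicate, a pseudocount of 10^−6 was added, and the replicates were pooled.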
For B1, the “median log2 fold change” value was -0.601.
In the case of B2, the “median log2 fold change” value is reported as 0.0824.
With B3 the “median log2 fold change” value was 0.195.
For B4, the “median log2 fold change” value was 0.0906.
With B5 the “median log2 fold change” value was 0.0273.
B6 was tested, and the “median log2 fold change” value was -0.692.
B7 was tested, and the “median log2 fold change” value was 0.209.
With B8 the “median log2 fold change” value was -0.493.
For B9, the “median log2 fold change” value was -0.632.
B10 was tested, and the “median log2 fold change” value was -0.364.
In the case of B11, the “median log2 fold change” value is reported as 0.163.
In the case of B12, the “median log2 fold change” value is reported as 0.338.
In the case of B13, the “median log2 fold change” value is reported as -0.69.
For B14, the “median log2 fold change” value was 0.302.
For B15, the “median log2 fold change” value was 0.254.
In the case of B16, the “median log2 fold change” value is reported as 0.00897.
For B17, the “median log2 fold change” value was 0.129.
In the case of B18, the “median log2 fold change” value is reported as -0.837.
B19 was tested, and the “median log2 fold change” value was 0.0419.
